{"source": "PubChem BioAssay (Tox21)", "note": "Records with an inconclusive call do not appear. Calls of active or inactive are those of the source. Calls follow the shape of the dose curve; as a rule, active = well fitted inhibition curve with a large enough effect in the repeat runs; inconclusive = weak or mixed curves; inactive = flat fitted curve, though single readings scatter. % is scaled to controls: 0 for no effect and ±100 for the full control effect; potency is read from the fitted curve at half-maximal effect."}
{"target": "Voltage-gated inwardly rectifying potassium channel KCNH2 (Homo sapiens) (UniProt Q12809)", "sequence (Q12809 whole entry, looked up)": "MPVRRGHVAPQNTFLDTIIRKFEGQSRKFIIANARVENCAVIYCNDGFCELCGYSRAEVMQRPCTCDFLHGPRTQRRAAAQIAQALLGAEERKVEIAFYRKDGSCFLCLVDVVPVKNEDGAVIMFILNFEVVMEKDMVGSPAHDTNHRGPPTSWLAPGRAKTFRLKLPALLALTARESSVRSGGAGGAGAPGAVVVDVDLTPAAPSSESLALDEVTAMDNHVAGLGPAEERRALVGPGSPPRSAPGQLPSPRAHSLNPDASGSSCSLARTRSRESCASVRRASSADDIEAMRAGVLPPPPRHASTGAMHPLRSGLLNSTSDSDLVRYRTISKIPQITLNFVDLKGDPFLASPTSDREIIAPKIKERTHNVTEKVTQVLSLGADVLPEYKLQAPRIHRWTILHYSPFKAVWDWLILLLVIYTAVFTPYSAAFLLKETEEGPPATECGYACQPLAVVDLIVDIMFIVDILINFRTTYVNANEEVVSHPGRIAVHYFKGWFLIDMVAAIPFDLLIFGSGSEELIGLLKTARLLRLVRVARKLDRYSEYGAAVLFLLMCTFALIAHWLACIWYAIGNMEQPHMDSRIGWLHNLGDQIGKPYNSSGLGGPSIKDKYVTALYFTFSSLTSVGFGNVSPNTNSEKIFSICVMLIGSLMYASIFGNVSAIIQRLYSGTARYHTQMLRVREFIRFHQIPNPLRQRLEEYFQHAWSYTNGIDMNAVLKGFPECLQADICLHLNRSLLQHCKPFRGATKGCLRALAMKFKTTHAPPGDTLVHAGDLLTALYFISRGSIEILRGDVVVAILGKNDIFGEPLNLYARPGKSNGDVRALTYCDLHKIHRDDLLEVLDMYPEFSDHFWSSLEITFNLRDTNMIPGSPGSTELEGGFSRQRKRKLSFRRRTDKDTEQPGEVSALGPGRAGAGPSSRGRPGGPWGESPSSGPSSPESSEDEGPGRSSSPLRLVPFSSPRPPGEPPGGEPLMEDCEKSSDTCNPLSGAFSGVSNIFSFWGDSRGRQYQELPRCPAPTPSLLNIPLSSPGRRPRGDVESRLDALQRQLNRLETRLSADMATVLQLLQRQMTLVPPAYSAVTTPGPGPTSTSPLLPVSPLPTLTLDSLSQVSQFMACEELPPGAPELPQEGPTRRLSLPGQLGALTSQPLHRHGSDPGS", "assay": "Human Ether-a-go-go-Related Gene (hERG) channel small molecule antagonists: fluorescence cell-based qHTS assay (AID 1671200); also: nearly all actives have a fitted effect of over 50% in size", "conditions": "hERG-U2OS cells, FluxOR thallium flux fluorescence; series mostly up to 76.8 µM; activity change, negative = inhibition: at the top concentration", "outline": "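Measured: Tl+ flux via fluorescence (480/540 nm) in hERG-expressing U2OS cells after 1 h dye loading at room temperature.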"}
{"compound": "O=[N+]([O-])O.O=[N+]([O-])O.[Cd]", "activity change, negative = inhibition": "2.37% (inactive)"}
{"compound": "N#CC(Cl)Cl", "activity change, negative = inhibition": "-1.63% (inactive)"}
{"compound": "Cc1ccc(OP(=O)(Oc2ccccc2)Oc2ccccc2)cc1", "Potency": "24.9 µM (active)"}
{"compound": "CN(CCCC(=O)c1cccnc1)N=O", "activity change, negative = inhibition": "5.29% (inactive)"}
{"compound": "COc1cccc(C(=O)CCN[C@@H](C)[C@H](O)c2ccccc2)c1", "activity change, negative = inhibition": "-14.7% [at 35.3 µM] (inactive)"}
{"compound": "CN(C)C(=S)[S-].CN(C)C(=S)[S-].[Cu+2]", "activity change, negative = inhibition": "-11.4% [at 15.8 µM] (inactive)"}
{"compound": "O=C(CCl)C(Cl)Cl", "activity change, negative = inhibition": "-11.2% (inactive)"}
{"compound": "CCOc1cc(C(C)(C)C)ccc1C1COC(c2c(F)cccc2F)=N1", "note": "(stereo not given)", "Potency": "13.3 µM (active)"}
{"compound": "ClC1=C(Cl)C2(Cl)C3C(Cl)C=CC3C1(Cl)C2(Cl)Cl", "note": "(stereo not given)", "Potency": "21.9 µM (active)"}
{"compound": "CCN(CC)c1c([N+](=O)[O-])cc(C(F)(F)F)c(N)c1[N+](=O)[O-]", "activity change, negative = inhibition": "-25.2% (inactive)"}
{"compound": "[Cd+2].[Cl-].[Cl-]", "Potency": "inactive"}
{"compound": "CN(C)C(=S)S", "Potency": "inactive"}
{"compound": "FC(F)(F)c1cccc(C2=CCN(CCc3ccc4ccccc4c3)CC2)c1", "Potency": "1.69 µM (active)"}
{"compound": "C[C@H]1CC[C@@H]2[C@@H](C)[C@H]3[C@H](C[C@H]4[C@@H]5CC=C6CC(O[C@@H]7O[C@H](CO)[C@H](O)[C@H](O[C@@H]8O[C@H](CO)[C@@H](O)[C@H](O)[C@H]8O)[C@H]7O[C@H]7O[C@@H](C)[C@H](O)[C@@H](O)[C@H]7O)CC[C@]6(C)[C@H]5CC[C@]34C)N2C1", "note": "(stereo not given in full)", "activity change, negative = inhibition": "3.19% (inactive)"}
{"compound": "CC(=O)[O-].CC(=O)[O-].[Hg+2]", "Potency": "6.92 µM (active)"}
{"compound": "C=CCOC(N)=O", "activity change, negative = inhibition": "-2.98% (inactive)"}
{"compound": "O=C1c2ccccc2C(=O)C1C(=O)C(c1ccccc1)c1ccc(Cl)cc1", "note": "(stereo not given)", "activity change, negative = inhibition": "9.49% (inactive)"}
{"compound": "O=CC(Br)(Br)Br", "activity change, negative = inhibition": "-17.5% (inactive)"}
{"compound": "CN(C)[C@@H]1C(=O)C(C(N)=O)=C(O)[C@@]2(O)C(=O)C3=C(O)c4c(O)ccc(Cl)c4[C@@](C)(O)[C@H]3C[C@@H]12", "activity change, negative = inhibition": "27.7% (inactive)"}
{"compound": "c1ccc(OCC2CO2)cc1", "note": "(stereo not given)", "activity change, negative = inhibition": "-0.356% (inactive)"}
{"compound": "COCC(=O)N(c1c(C)cccc1C)[C@H](C)C(=O)OC", "activity change, negative = inhibition": "2.77% (inactive)"}
{"compound": "CCC(C)c1cc(C(C)(C)C)cc(-n2nc3ccccc3n2)c1O", "note": "(stereo not given)", "activity change, negative = inhibition": "-13.8% [at 35.3 µM] (inactive)"}
{"compound": "CC(=O)[O-].CC(=O)[O-].O.O.[Cd+2]", "activity change, negative = inhibition": "-2.65% (inactive)"}
{"compound": "Cc1cc(C(C)(C)c2cc(C)c(O)c(C)c2)cc(C)c1O", "activity change, negative = inhibition": "6.2% (inactive)"}
{"compound": "CCCSP(=O)(OCC)SCCC", "activity change, negative = inhibition": "16.2% (inactive)"}
